Inconclusive results are not listed. Activity calls are given as the source filed them. Unless noted, the call rests on the fitted dose curve.

Assay [1] is described as follows: Cytotoxicity counterscreen for inhibitors of SARS-CoV-2 cell entry (AID 1645845). Further: nearly all actives have a fitted effect of over 50% in size. Further: potency means the concentration at half of the fitted maximal effect. The method, boiled down:
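ATP-content luminescence (ATPLite 1step, 15 min RT) read after 48 h compound exposure of Expi293F cells stably expressing human ACE2; normalized to cells-only wells and media-only wells.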

The test system of a further assay is CRL-7250. Kind of assay: qHTS assay to identify novel small-molecules to repurpose for Merkel cell carcinoma treatment (AID 1296009; active means well fitted inhibition curve with a large enough effect; further: nearly all actives have a fitted effect of over 60% in size). The conditions noted are these: MCC and control cell lines, CellTiter-Glo viability, 72 h; series mostly up to 92 µM. The method, boiled down: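 Cell viability measured by CellTiter-Glo following 72 hr compound treatment at 37 degree celsius, with NPC and MIPE libraries tested in 8- and 11-point concentration series.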
(qHTS replaces the single test concentration by a dilution series.)

A short description of assay [2]: Confirmatory qHTS for VERO E6 Cytotoxicity Assay: Counterscreen for SARS-CoV-2 CPE Assay (AID 1508605). Further: on the % scale 0 is the no-effect control and ±100 the full control effect; nearly all actives have a fitted effect of over 60% in size.
The nature of assay [3]: Primary qHTS to identify inhibitors of SARS-CoV-2 cell entry (AID 1645846). Further: nearly all actives have a fitted effect of over 45% in size. The conditions noted are these: activity change, negative = inhibition: at 57.1 µM (top of the series) unless noted. The method, boiled down:
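Inhibition of spike-mediated entry was scored in human ACE2-transfected Expi293F cells. Particles were MLV-pseudotyped with Wuhan-Hu-1 S carrying a 19-aa C-terminal deletion; signal was luciferase after two days, scaled between spike PP and fusion-protein-free PP.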

A short description of assay [4]: qHTS for inhibitors of Rabies Virus screened against the NCATS CANVASS Library (AID 1347402). Further: 0% is about no effect.
The nature of assay [5]: Confirmatory qHTS for activators (rescue) of SARS-CoV-2 Cytopathic Effect (CPE) (AID 1508606). Further: nearly all actives have a fitted effect of over 70% in size. Further: potency means the concentration at half of the fitted maximal effect.
Assay [6] is described as follows: qHTS for Inhibitors of the Functional Ribonucleoprotein Complex (vRNP) of Lymphocytic Choriomeningitis Arenaviruses (LCMV): Viability assay - alamar blue signal for LCMV Primary Screen (AID 1347085; calls by dose curve; tested in HEK293 reporter line; further: nearly all actives have a fitted effect of over 80% in size; further: potency means the concentration at half of the fitted maximal effect).
The nature of assay [7]: Primary qHTS for inhibitors of SARS-S pseudo-typed particle cell entry (AID 1479145). Further: nearly all actives have a fitted effect of over 45% in size. On activity change, negative = inhibition: on the % scale 0 is the no-effect control and ±100 the full control effect.
The nature of assay [8]: Primary qHTS for Huh7 cytotoxicity: counterscreen for inhibitors of MERS-S pseudotyped particle cell entry (AID 1479147). Conditions: outcome: dose series up to 57.1 µM unless noted.
Assay [9] in a line: Primary qHTS for Vero E6 cytotoxicity: counterscreen for inhibitors of SARS-S pseudo-typed particle cell entry (AID 1479150). Conditions: outcome: dose series up to 57.1 µM unless noted.
Assay [10] is described as follows: Primary qHTS for inhibitors of MERS-S pseudo-typed particle cell entry (AID 1479149). Further: nearly all actives have a fitted effect of over 60% in size. On activity change, negative = inhibition: on the % scale 0 is the no-effect control and ±100 the full control effect.
Assay [11] is described as follows: Confirmatory qHTS to identify inhibitors of SARS-CoV-2 cell entry (AID 1645844). Further: on the % scale 0 is the no-effect control and ±100 the full control effect; nearly all actives have a fitted effect of over 45% in size. The method, boiled down: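 Luminescence entry read-out after 48 h: spike-pseudotyped MLV particles (Wuhan-Hu-1, 19-aa C-terminal truncation) added to compound-pretreated (1 h) HEK293-ACE2 cells; Data were normalised to bald PP and spike PP wells.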

Turning to `COc1cc(-c2cc(-c3ccc(N4CCNCC4)cc3)cnc2C)cc(OC)c1OC`, the Potency entry (in assay [1]; in the assay with CRL-7250) was “inactive” throughout.

`CN1CC[C@@H](c2c(O)cc(O)c3c(=O)cc(-c4ccc(C(F)(F)F)cc4Cl)oc23)[C@@H]1CO`: the Potency result (in [2]; in assay [1]; in the assay on CRL-7250) was “inactive” throughout. The activity change, negative = inhibition in [3] was -12.4%.

Take `CC1=C2C(=O)O[C@@H](c3ccoc3)[C@]2(C)CCC1`: in assay [4], the result was inactive. Besides, the Potency entry in the assay on CRL-7250 is “inactive”.

As for `CCC(=O)c1cc(-c2ccc(Cl)cc2)n(-c2ccc(S(N)(=O)=O)cc2)c1C`, the Potency result (in assay [2]; in assay [5]; in the assay on CRL-7250) was “inactive” throughout.

Take `CN(C)CCOc1cc(-c2cn[nH]c2)ccc1NC(=O)C1COc2ccccc2O1` (stereo not given): the Potency in assay [6] is 27.3 µM (active). For the same molecule, the Potency result (in [1]; with CRL-7250) was “inactive” each time. Besides, the activity change, negative = inhibition in [3] was -42.9%.

For the molecule `CCc1c(Cl)c(O)c(Cl)c(O)c1C(=O)O[C@H]1[C@H](O)[C@H](OC)[C@H](OC/C2=C\C=C\C[C@H](O)/C(C)=C\[C@H](CC)[C@@H](O[C@@H]3OC(C)(C)[C@@H](OC(=O)C(C)C)[C@H](O)[C@@H]3O)/C(C)=C/C(C)=C/C[C@@H]([C@@H](C)O)OC2=O)O[C@@H]1C`, the Potency entry (in [7]; with CRL-7250) was “inactive” in each case. Also, the molecule was called inactive in assay [8] and in assay [9].

In the case of `C[C@]12CC[C@@H]3c4ccc(OC(=O)c5ccccc5)cc4CC[C@H]3[C@@H]1CC[C@@H]2O`, the Potency entry (in assay [7]; in assay [1]; with CRL-7250) was “inactive” in each case. For the same molecule, the result in assay [8] and in [9] was inactive. Also, in [3], the activity change, negative = inhibition is -3.2%.

Take `Cn1nccc1Nc1nccc(-c2ccn([C@H](CO)c3ccc(Cl)c(F)c3)c(=O)c2)n1`: in assay [1], the Potency was 11.2 µM (active). For the same molecule, the Potency entry in the assay on CRL-7250 is “inactive”.

Consider `O=C1NC(=O)/C(=C/c2cccc(C(F)(F)F)c2)S1`, for which the Potency result (in assay [2]; in the assay with CRL-7250) was “inactive” each time.

Turning to `CC(=O)OC(C)(C)/C=C/C(=O)[C@](C)(O)[C@H]1C(O)C[C@@]2(C)[C@@H]3CC=C4[C@@H](C=C(O[C@@H]5O[C@H](CO)[C@@H](O)[C@H](O)[C@H]5O)C(=O)C4(C)C)[C@]3(C)C(=O)C[C@]12C` (stereo not given in full), the Potency entry (in assay [7]; in assay [10]; in assay [1]; with CRL-7250) was “inactive” each time. Besides, the outcome in [8] and in assay [9] was “inactive [at 15.3 µM]” in each case.

Turning to `CC[C@@](C)(Nc1ccnc(-c2c[nH]c3ncccc23)n1)C(=O)NCC(F)(F)F`, the Potency result (in assay [11]; in [1]; with CRL-7250) was “inactive” in each case.

`c1cc(OCCN2CCCCC2)cc(-c2n[nH]c3ccc(-c4ncn[nH]4)cc23)c1`: the Potency result (in assay [6]; in assay [1]; with CRL-7250) was “inactive” each time.

Take `CCN(CC)CCOCCOC(=O)C(CC)(CC)c1ccccc1`: the call in [8] and in [9] was inactive. Moreover, the Potency result (in [11]; in [1]; in the assay with CRL-7250) was “inactive” in each case.

For the molecule `COc1ccc(CN2CCN(CCCSc3cc(C(C)(C)C)c(O)c(C(C)(C)C)c3)CC2)c(OC)c1OC`, in [2], the Potency entry is “inactive”. Moreover, the outcome in the assay on CRL-7250 was “inactive [at 9.27 µM]”.

Regarding `CN(C)S(=O)(=O)c1ccc(NC(=S)N2CCC(C(O)(c3ccccc3)c3ccccc3)CC2)cc1`, the Potency entry (in assay [2]; in the assay on CRL-7250) was “inactive” in each case.

Regarding `COC(=O)N(C)c1c(N)nc(-c2nn(Cc3ccccc3F)c3ncccc23)nc1N`, the Potency result (in assay [7]; in assay [10]; in assay [1]; in assay [3]; in the assay on CRL-7250) was “inactive” each time. Besides, the call in assay [8] and in assay [9] was inactive.

Turning to `CCc1ccc(Cc2ccc3c(c2)[C@]2(OC3)O[C@H](CO)[C@@H](O)[C@H](O)[C@H]2O)cc1`, the Potency result (in [7]; in [1]; in the assay on CRL-7250) was “inactive” throughout. The outcome in [8] and in [9] was inactive.

For the molecule `Cn1nc(C(C)(C)C)cc1C(=O)N[C@@H](Cc1cccc(Cl)c1)C(=O)NCC#N`, the Potency entry (in assay [2]; in the assay with CRL-7250) was “inactive” throughout. In assay [5], the Potency was 0.224 µM (active).

`CCc1cccc(CC)c1-n1c(C=C(C)C)c(C(=O)N2CCNCC2)cc(-c2nc(-c3ccc(C(F)(F)F)cc3)cs2)c1=O`: the Potency result (in [2]; in [5]; in the assay with CRL-7250) was “inactive” each time.

As to `Cn1ncc2cc(-c3cnc(N)c(Cl)c3N3CCC4(CCNC4=O)CC3)ccc21`, the Potency in assay [5] is 2.82 µM (active). The Potency entry (in assay [1]; in the assay with CRL-7250) was “inactive” in each case.

As to `COc1ccccc1OCCNCC(O)CCOc1cccc2[nH]c3ccccc3c12` (stereo not given), the Potency entry (in assay [2]; with CRL-7250) was “inactive” each time. In assay [5], the Potency was 10 µM (active).

With `CCOc1nc2cccc(C(=O)OCc3oc(=O)oc3C)c2n1Cc1ccc(-c2ccccc2-c2noc(O)n2)cc1`, the Potency entry (in assay [7]; in assay [10]; in assay [1]; in the assay on CRL-7250) was “inactive” in each case. The result in assay [8] and in assay [9] was inactive.
